Substitutions are numbered along the chain they refer to.
Tests used:
Test in all cases: PBM; 200 nM protein, PBS
Conditions in all cases: dsDNA, one strand shown
[1] = target: HOXB4 (Homo sapiens, UniProt P17483 148-234)
[2] = target: T1, VENTX (Homo sapiens, UniProt O95231 78-163, R121Q)
T1 sequence: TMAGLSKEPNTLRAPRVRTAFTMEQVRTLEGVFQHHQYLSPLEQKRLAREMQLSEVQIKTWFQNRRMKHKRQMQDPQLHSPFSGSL

[3] = target: T2, VENTX (Homo sapiens, UniProt O95231 78-163)
T2 sequence: T1 sequence with Q44R

[4] = target: HOXA7 (Homo sapiens, UniProt P31268 116-202)
[5] = target: HOXC10 (Homo sapiens, UniProt Q9NYD6 254-340)
[6] = target: T3, VENTX (Homo sapiens, UniProt O95231 78-163, Y115F)
T3 sequence: T1 sequence with Y38F, Q44R

[7] = target: HOXB4 (Homo sapiens, UniProt P17483 148-234, V174I)
[8] = target: HOXD13 (Homo sapiens, UniProt P35453 263-343, T313R)
[9] = target: HOXD13 (Homo sapiens, UniProt P35453 263-343)
[10] = target: HOXC10 (Homo sapiens, UniProt Q9NYD6 254-340, K271E)
[11] = target: VAX1 (Homo sapiens, UniProt Q5SQQ9 86-172)
[12] = target: HOXD13 (Homo sapiens, UniProt P35453 263-343, T313A)
[13] = target: VAX1 (Homo sapiens, UniProt Q5SQQ9 86-172, T142I)
[14] = target: HOXA7 (Homo sapiens, UniProt P31268 116-202, W177C)
[15] = target: VAX1 (Homo sapiens, UniProt Q5SQQ9 86-172, K157R)
[16] = target: HOXA4 (Homo sapiens, UniProt Q00056 201-287, W262R)
[17] = target: HOXA2 (Homo sapiens, UniProt O43364 129-215, R185T)
[18] = target: HOXA4 (Homo sapiens, UniProt Q00056 201-287, R217L)
[19] = target: HOXA2 (Homo sapiens, UniProt O43364 129-215, R185K)
[20] = target: HOXA4 (Homo sapiens, UniProt Q00056 201-287)
[21] = target: HOXA2 (Homo sapiens, UniProt O43364 129-215, Y150S)
[22] = target: HOXA4 (Homo sapiens, UniProt Q00056 201-287, W262F)
[23] = target: HOXA2 (Homo sapiens, UniProt O43364 129-215)
[24] = target: ALX3 (Homo sapiens, UniProt O95076 139-225, N203Q)
[25] = target: ALX3 (Homo sapiens, UniProt O95076 139-225)
[26] = target: ALX3 (Homo sapiens, UniProt O95076 139-225, L168Q)
[27] = target: ALX3 (Homo sapiens, UniProt O95076 139-225, L168V)
[28] = target: ALX3 (Homo sapiens, UniProt O95076 139-225, N203S)
ALX3 (Homo sapiens, UniProt O95076 139-225, N203S), sequence (O95076 139-225 N203S): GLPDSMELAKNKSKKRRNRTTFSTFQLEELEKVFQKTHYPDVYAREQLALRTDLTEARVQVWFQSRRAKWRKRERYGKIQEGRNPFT

HOXB4 (Homo sapiens, UniProt P17483 148-234), sequence (P17483 148-234): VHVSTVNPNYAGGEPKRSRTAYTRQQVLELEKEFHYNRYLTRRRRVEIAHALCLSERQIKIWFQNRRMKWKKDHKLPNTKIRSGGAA
VAX1 (Homo sapiens, UniProt Q5SQQ9 86-172, K157R), sequence (Q5SQQ9 86-172 K157R): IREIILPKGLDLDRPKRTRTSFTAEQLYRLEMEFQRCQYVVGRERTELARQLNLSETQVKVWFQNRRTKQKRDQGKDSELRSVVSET
VAX1 (Homo sapiens, UniProt Q5SQQ9 86-172, T142I), sequence (Q5SQQ9 86-172 T142I): as the sequence (Q5SQQ9 86-172 K157R) above, with T57I, R72K counted along it
HOXB4 (Homo sapiens, UniProt P17483 148-234, V174I), sequence (P17483 148-234 V174I): as the sequence (P17483 148-234) above, with V27I counted along it
VAX1 (Homo sapiens, UniProt Q5SQQ9 86-172), sequence (Q5SQQ9 86-172): as the sequence (Q5SQQ9 86-172 K157R) above, with R72K counted along it
HOXA7 (Homo sapiens, UniProt P31268 116-202, W177C), sequence (P31268 116-202 W177C): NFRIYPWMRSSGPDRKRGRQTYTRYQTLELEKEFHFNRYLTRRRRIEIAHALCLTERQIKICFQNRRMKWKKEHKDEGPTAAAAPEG
HOXA7 (Homo sapiens, UniProt P31268 116-202), sequence (P31268 116-202): as the sequence (P31268 116-202 W177C) above, with C62W counted along it
HOXD13 (Homo sapiens, UniProt P35453 263-343, T313R), sequence (P35453 263-343 T313R): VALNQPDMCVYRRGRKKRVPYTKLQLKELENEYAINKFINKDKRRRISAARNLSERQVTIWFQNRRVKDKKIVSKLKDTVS
HOXC10 (Homo sapiens, UniProt Q9NYD6 254-340), sequence (Q9NYD6 254-340): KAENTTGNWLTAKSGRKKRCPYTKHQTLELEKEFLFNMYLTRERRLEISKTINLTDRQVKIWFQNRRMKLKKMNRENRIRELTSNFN
HOXD13 (Homo sapiens, UniProt P35453 263-343, T313A), sequence (P35453 263-343 T313A): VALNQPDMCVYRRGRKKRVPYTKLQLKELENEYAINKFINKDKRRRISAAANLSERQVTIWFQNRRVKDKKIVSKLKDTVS
HOXA4 (Homo sapiens, UniProt Q00056 201-287, W262F), sequence (Q00056 201-287 W262F): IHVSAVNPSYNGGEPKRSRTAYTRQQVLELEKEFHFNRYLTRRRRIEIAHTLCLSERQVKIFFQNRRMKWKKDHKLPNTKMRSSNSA
HOXA4 (Homo sapiens, UniProt Q00056 201-287, W262R), sequence (Q00056 201-287 W262R): as the sequence (Q00056 201-287 W262F) above, with F62R counted along it
HOXA4 (Homo sapiens, UniProt Q00056 201-287), sequence (Q00056 201-287): as the sequence (Q00056 201-287 W262F) above, with F62W counted along it
HOXD13 (Homo sapiens, UniProt P35453 263-343), sequence (P35453 263-343): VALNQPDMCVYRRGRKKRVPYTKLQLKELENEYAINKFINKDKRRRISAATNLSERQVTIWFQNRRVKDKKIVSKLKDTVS
ALX3 (Homo sapiens, UniProt O95076 139-225, L168V), sequence (O95076 139-225 L168V): as the sequence (O95076 139-225 N203S) above, with L30V, S65N counted along it
HOXC10 (Homo sapiens, UniProt Q9NYD6 254-340, K271E), sequence (Q9NYD6 254-340 K271E): as the sequence (Q9NYD6 254-340) above, with K18E counted along it
HOXA2 (Homo sapiens, UniProt O43364 129-215, R185K), sequence (O43364 129-215 R185K): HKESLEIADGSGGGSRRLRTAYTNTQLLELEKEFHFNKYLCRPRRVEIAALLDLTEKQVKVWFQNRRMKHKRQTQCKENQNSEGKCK
HOXA4 (Homo sapiens, UniProt Q00056 201-287, R217L), sequence (Q00056 201-287 R217L): as the sequence (Q00056 201-287 W262F) above, with R17L, F62W counted along it
ALX3 (Homo sapiens, UniProt O95076 139-225), sequence (O95076 139-225): as the sequence (O95076 139-225 N203S) above, with S65N counted along it
HOXA2 (Homo sapiens, UniProt O43364 129-215, R185T), sequence (O43364 129-215 R185T): as the sequence (O43364 129-215 R185K) above, with K57T counted along it
HOXA2 (Homo sapiens, UniProt O43364 129-215, Y150S), sequence (O43364 129-215 Y150S): as the sequence (O43364 129-215 R185K) above, with Y22S, K57R counted along it
ALX3 (Homo sapiens, UniProt O95076 139-225, L168Q), sequence (O95076 139-225 L168Q): as the sequence (O95076 139-225 N203S) above, with L30Q, S65N counted along it
ALX3 (Homo sapiens, UniProt O95076 139-225, N203Q), sequence (O95076 139-225 N203Q): as the sequence (O95076 139-225 N203S) above, with S65Q counted along it
HOXA2 (Homo sapiens, UniProt O43364 129-215), sequence (O43364 129-215): as the sequence (O43364 129-215 R185K) above, with K57R counted along it

CGCCGCCG
binding signal [1]: 8.06 upbm affinity estimate (log intensity, higher = more binding, comparable within an allelic series) | binding signal [2]: 8.02 upbm affinity estimate (log intensity, higher = more binding, comparable within an allelic series) | binding signal [3]: 8.3 upbm affinity estimate (log intensity, higher = more binding, comparable within an allelic series) | binding signal [4]: 8.5 upbm affinity estimate (log intensity, higher = more binding, comparable within an allelic series) | binding signal [5]: 10 upbm affinity estimate (log intensity, higher = more binding, comparable within an allelic series) | binding signal [6]: 8.17 upbm affinity estimate (log intensity, higher = more binding, comparable within an allelic series) | binding signal [7]: 7.89 upbm affinity estimate (log intensity, higher = more binding, comparable within an allelic series) | binding signal [8]: 9.36 upbm affinity estimate (log intensity, higher = more binding, comparable within an allelic series) | binding signal [9]: 9.39 upbm affinity estimate (log intensity, higher = more binding, comparable within an allelic series) | binding signal [10]: 10 upbm affinity estimate (log intensity, higher = more binding, comparable within an allelic series) | binding signal [11]: 7.38 upbm affinity estimate (log intensity, higher = more binding, comparable within an allelic series) | binding signal [12]: 9.5 upbm affinity estimate (log intensity, higher = more binding, comparable within an allelic series) | binding signal [13]: 7.39 upbm affinity estimate (log intensity, higher = more binding, comparable within an allelic series) | binding signal [14]: 8.25 upbm affinity estimate (log intensity, higher = more binding, comparable within an allelic series) | binding signal [15]: 7.32 upbm affinity estimate (log intensity, higher = more binding, comparable within an allelic series)

ACTAATGA
binding signal [1]: 13.4 upbm affinity estimate (log intensity, higher = more binding, comparable within an allelic series) | binding signal [2]: 12.1 upbm affinity estimate (log intensity, higher = more binding, comparable within an allelic series) | binding signal [16]: 10.8 upbm affinity estimate (log intensity, higher = more binding, comparable within an allelic series) | binding signal [3]: 12.7 upbm affinity estimate (log intensity, higher = more binding, comparable within an allelic series) | binding signal [6]: 12 upbm affinity estimate (log intensity, higher = more binding, comparable within an allelic series) | binding signal [17]: 13.3 upbm affinity estimate (log intensity, higher = more binding, comparable within an allelic series) | binding signal [18]: 12.2 upbm affinity estimate (log intensity, higher = more binding, comparable within an allelic series) | binding signal [7]: 14 upbm affinity estimate (log intensity, higher = more binding, comparable within an allelic series) | binding signal [19]: 13.6 upbm affinity estimate (log intensity, higher = more binding, comparable within an allelic series) | binding signal [20]: 14.1 upbm affinity estimate (log intensity, higher = more binding, comparable within an allelic series) | binding signal [11]: 13.5 upbm affinity estimate (log intensity, higher = more binding, comparable within an allelic series) | binding signal [13]: 13.3 upbm affinity estimate (log intensity, higher = more binding, comparable within an allelic series) | binding signal [21]: 10.9 upbm affinity estimate (log intensity, higher = more binding, comparable within an allelic series) | binding signal [22]: 12.3 upbm affinity estimate (log intensity, higher = more binding, comparable within an allelic series) | binding signal [23]: 12.9 upbm affinity estimate (log intensity, higher = more binding, comparable within an allelic series) | binding signal [15]: 13.3 upbm affinity estimate (log intensity, higher = more binding, comparable within an allelic series)

CAGACCCC
binding signal [1]: 7.56 upbm affinity estimate (log intensity, higher = more binding, comparable within an allelic series) | binding signal [4]: 8.69 upbm affinity estimate (log intensity, higher = more binding, comparable within an allelic series) | binding signal [7]: 7.7 upbm affinity estimate (log intensity, higher = more binding, comparable within an allelic series) | binding signal [24]: 7.73 upbm affinity estimate (log intensity, higher = more binding, comparable within an allelic series) | binding signal [25]: 7.61 upbm affinity estimate (log intensity, higher = more binding, comparable within an allelic series) | binding signal [11]: 6.95 upbm affinity estimate (log intensity, higher = more binding, comparable within an allelic series) | binding signal [26]: 7.69 upbm affinity estimate (log intensity, higher = more binding, comparable within an allelic series) | binding signal [27]: 7.66 upbm affinity estimate (log intensity, higher = more binding, comparable within an allelic series) | binding signal [13]: 7.15 upbm affinity estimate (log intensity, higher = more binding, comparable within an allelic series) | binding signal [14]: 8.53 upbm affinity estimate (log intensity, higher = more binding, comparable within an allelic series) | binding signal [28]: 7.74 upbm affinity estimate (log intensity, higher = more binding, comparable within an allelic series) | binding signal [15]: 6.94 upbm affinity estimate (log intensity, higher = more binding, comparable within an allelic series)

From article PMC11006913
